High-throughput results deposited in PubChem by National Center for Advancing Translational Sciences (NCATS).
CHX counter – Cycloheximide Counterscreen for Small Molecule Inhibitors of Shiga Toxin; 300,000 compounds, 12% hits; AID 2314, 2010; max response, %; cell reporter, cycloheximide protein synthesis inhibition counterscreen; in the data active = max response mostly above about 13%, no sharp cut-off; inactive = mostly below about 14%; note: read at 38.3 µM for the half of the compounds with a filed dose
Shiga toxin inh – A qHTS for Small Molecule Inhibitors of Shiga Toxin | Vero cells, Shiga toxin protein synthesis inhibition reporter | AID 2315, 2010 | 290,000 compounds, 9.2% hits | inhibition, % at 38.7 µM; in the data active = inhibition mostly above about 28%, no sharp cut-off; inactive = mostly below about 43%
HCMV antiviral – qHTS Assay for inhibitors of the human cytomegalovirus (HCMV) | 410,000 compounds, 4.5% hits | HFF cells, HCMV-luciferase reporter, 72 h; stronger effect = lower value | activity change, negative = inhibition, % at 57.5 µM | AID 1259415, 2018; in the data active = activity change below about -60%; inconclusive = no clear call, values can overlap the other calls; inactive = above about -39%
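Screen run at 2 compound doses on HFFs infected with reporter HCMV, MOI 1 PFU/cell. Luciferase activity from cell lysates at 72 h post infection gave inhibition relative to buffer-only and Salinomycin wells.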
Pf growth 96h – Primary qHTS for delayed death inhibitors of the malarial parasite plastid, 96 hour incubation. P. falciparum luciferase reporter growth, 96 h. Potency, µM (doses to about 28.7 µM), hits mostly inhibitors. 320,000 compounds, 6.9% hits. AID 504834, 2011
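Parasite growth measured via integrated firefly luciferase reporter in P. falciparum. Infected erythrocytes at 2% hematocrit, 0.05% parasitemia final were treated 96 hours at 37 C under 5% CO2, and luminescence was read.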
Pf growth 48h – Primary qHTS for delayed death inhibitors of the malarial parasite plastid, 48 hour incubation; P. falciparum luciferase growth in erythrocytes, 48 h; Potency, µM (series often up to 28.7 µM), hits mostly inhibitors; 310,000 compounds, 5.9% hits; AID 504832, 2011
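Luciferase-expressing parasites in RBCs, 2% Hct / 0.1% parasitemia final; RPMI 1640 + 0.5% Albumax; 37 C, 5% CO2, one generation; luminescence read-out, lower signal = inhibition.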
Numbers stand for hits; . = inactive; ? = inconclusive; / = no result given; [ ] = dose if it differs, or a comment. Hits are enriched below; roughly 20% of the tested compounds scored in any of these assays. Unless noted, calls come from the whole dose curve; as a rule, active = well fitted inhibition curve with a large enough effect; inconclusive = small, poorly fitted or top-dose-only effect, or another doubt; inactive = no such curve, though single readings can be large or run the other way.

SMILES	CHX counter	Shiga toxin inh	HCMV antiviral	Pf growth 96h	Pf growth 48h
CN(C)c1cccc(C(=O)NNC(=S)NC2CCCC2)c1	18	.	.	.	.
COc1ccc(NC(=O)c2cc3ccccc3o2)cc1	39	94	.	?	.
CC(NS(=O)(=O)c1ccccc1)C(=O)Nc1ccc2c(c1)OCCO2 (centres undefined)	.	.	.	7.4µM	.
Cn1c(=O)c2c(nc(SCC(=O)Nc3ccc(F)cc3F)n2Cc2ccccc2)n(C)c1=O	/	/	.	/	/
Cc1ccc(S(=O)(=O)Nc2ccccc2)cc1[N+](=O)[O-]	/	/	.	/	/
CSc1ccc(C2c3[nH]c4ccccc4c3CCN2C(=O)c2ccnn2C)cc1 (centres undefined)	35.4	72.0	.	?	?
CC1(OC(=O)C2CCCC2)C(=O)C=C2C=C(c3ccsc3)N(CCc3ccccn3)C=C2C1=O (centres undefined)	.	.	.	?	?
COC(=O)c1c(C)oc2ccc(NS(=O)(=O)c3cc(OC)ccc3OC)cc12	.	.	-62	/	.
O=C(Nc1ccccc1)C1=C[C@@H](C2CC2)C[C@@H](OCCCCO)O1	55.4	57.9	.	.	.
CCOc1cccc(C(=O)NC(=S)Nc2ccc(Cl)cc2C(=O)O)c1	.	.	-60	.	.
CC1(C)C(=O)N(CC(=O)Nc2ccc(Cl)cc2)c2ccccc21	/	/	.	/	/
COc1ccc(-c2coc3cc4oc(=O)cc(C)c4cc23)cc1F	.	.	-62.8	?	.
CC1=NN(C(=O)c2cccnc2)C(O)(C(F)(F)F)C1 (centres undefined)	.	.	.	.	.
COc1ccc(C2CC(=O)c3cnc(NC(=O)c4cccc(OC)c4)nc3C2)cc1 (centres undefined)	.	.	.	?	?
CCN(c1ccc(OC)cc1)S(=O)(=O)c1c(C(=O)N2CCCCCC2)c(C)n(C)c1C	/	/	.	/	/
COc1cccc(-c2nn(-c3ccc(C)cc3)cc2C(=O)N(C)CC(=O)Nc2cccc(F)c2)c1	/	/	.	15µM	5.2µM
Nc1cc(N)nc(SCC(=O)Nc2ccc3c(c2)OCO3)n1	.	.	.	.	.
COC(=O)c1cc(S(=O)(=O)NCC2CCN(Cc3ccc(C)cc3)CC2)cn1C	.	.	.	?	.
Cc1cccc(CSc2nc3ccncc3n2CC(=O)Nc2ccc(C)c(C)c2)c1	27	.	/	3.7µM	.
Cc1c(CCNS(=O)(=O)c2ccccc2)sc2nc(-c3ccc(Cl)cc3)nn12	/	/	-75	/	/
CC(C(=O)N1CCCCCC1)c1ccc([N+](=O)[O-])cc1 (centres undefined)	.	.	.	.	.
O=C(Nc1ccccc1)C1=C[C@@H](C2CC2)C[C@@H](OCc2ccc(CO)cc2)O1	35.4	47.3	.	.	.
O=C(O)/C=C1\CCCc2ccccc2C1O (centres undefined)	/	/	.	.	.
CCOc1ccc(N(CC(=O)N2CCN(c3ccccc3OC)CC2)S(=O)(=O)c2ccc(C)cc2)cc1	.	.	.	11.7µM	?
COc1ccc(-c2csc(N(CCCN3CCOCC3)C(=O)c3ccco3)n2)cc1	.	.	.	.[5.75 µM]	?
SMILES	CHX counter	Shiga toxin inh	HCMV antiviral	Pf growth 96h	Pf growth 48h
CC(=O)c1ccc(NC(=O)CSc2ccc3nc(-c4ccccc4)cn3n2)cc1	/	/	.	/	/
CN(CCc1ccccn1)C(=O)CCC1CCCN(C(=O)c2cscn2)C1 (centres undefined)	.	.	.	.	.
Oc1ccc(-c2csc(-c3c[nH]c4ccccc34)n2)c(O)c1	70	60	.	.	.
Cc1cc(/C=C(\C#N)C(=O)N2CCOCC2)c(C)n1C1CCCC1	26	.	-84	.	.
N#Cc1c(N)oc(-c2ccc3c(c2)OCO3)c1-c1ccc2c(c1)OCO2	.	.	.	.	/
CC(=O)c1ccc(N2C(=O)[C@@H]3C(C(=O)CCN4C(=O)c5ccccc5C4=O)=NN[C@@H]3C2=O)cc1	.	.	.	2.33µM	.
Cn1c(=O)c2c(nc(NCCNC(=O)c3ccco3)n2Cc2ccc(Cl)cc2Cl)n(C)c1=O	.	.	-73.8	.	?
O=C(Nc1ccc(Cl)cn1)c1ccc2nccnc2c1	32	132	.	.	.
CCOc1ccccc1NC(=O)CSc1nccn1-c1cccc(C)c1	/	/	.	/	/
CC(=O)N(C)c1ccc(NC(=O)C(Sc2ccccc2)c2ccccc2)cc1 (centres undefined)	18.4	43.4	.	.	?
COc1cccc(Nc2nc3cc(Cl)c(Cl)cc3nc2-n2nc(C)cc2C)c1	/	/	.	/	/
COc1ccc2c(c1)OC[C@H]1[C@H]2N2C(=O)[C@H](C)NC(=O)[C@@]2(C)[C@H]1c1ccccc1	/	/	-91	?	.
COc1ccc2c(c1)C1NC(=S)NC(C)(O2)C1C(=O)Nc1ccccc1C (centres undefined)	.	.	.	.	.
CCCCC(=O)Nc1nc2c(OC)ccc(OC)c2s1	.	.	.	?	/
Cc1cc(C)cc(NC(=O)CSc2nc(=O)[nH]c3c2CCC3)c1	/	/	.	/	/
COc1ccc(C2=CC(=O)C[C@H](c3ccc(F)cc3)C2)cc1F	/	/	.	?	?
CCOC(=O)c1nn(-c2sc(C(=O)OC)c(C)c2C(=O)OC)cc1O	.	.	.	.	.
CCc1cccc2c(C(=O)CN3C(=O)NC4(CCCCCC4)C3=O)c[nH]c12	/	/	-87	?	?
Cc1ccc(NC(=O)CN(C)C(=O)Cn2ccsc2=N)cc1	.	.	.	.	.
CCOC(=O)C1CCN(C2=C(NS(=O)(=O)c3ccc(Br)cc3)C(=O)c3ccccc3C2=O)CC1	16.0	.	.	?	?
CSc1ccccc1NC(=O)CN(C)CC(=O)c1c(C)[nH]c2ccccc12	/	/	.	?	4.1µM
Clc1ccc(CSc2nnc(-c3ccncc3)s2)cc1	.	.	.	.	?
CCOC(=O)Cn1cnc2c(nnn2-c2ccc(OC)cc2)c1=O	.	.	.	.	.
Cc1cc(N/C=C/C(=O)c2ccc(Br)cc2)no1	16	49	.	.	.
CN(C)S(=O)(=O)NCC1CCCN(Cc2ccc(-c3ccccc3)cc2)C1 (centres undefined)	.	.	.	.	.
SMILES	CHX counter	Shiga toxin inh	HCMV antiviral	Pf growth 96h	Pf growth 48h
CC(=O)N(c1ccc(Cl)cc1)c1nc(C)cc(C)c1C#N	.	.	.	7.38µM	.
CCOC(=O)c1[nH]c2ccc(F)cc2c1NC(=O)CN1CCc2cc(OC)c(OC)cc2C1	.	.	/	?	12µM
O=C(Nc1ccc(Br)cn1)c1cccc(C(=O)Nc2ccc(Br)cn2)c1	.	.	.	.	/
O=C(CSc1ccc(-c2ccccn2)nn1)N1CCCCC1	31	72	.	.	.
COC(=O)c1[nH]c2cc(OC)ccc2c1NC(=O)CCN1CCCC(C)(C)C1	.	.	.	1.7µM	.
Cc1cccc(C(=O)Oc2ccccc2C2C[C@]3(C)CC(=O)NC3N2C(=O)c2cccc(C)c2)c1 (some centres undefined)	.	.	.	5.9µM	/
CCc1nc2c(c(=O)c3ccccc3n2C)c(=O)n1-c1ccc(F)cc1	.	.	.	?	.
c1coc(-c2nnc(SCc3nc4ccccc4[nH]3)o2)c1	.	.	.	/	.
Cc1ccc(-c2csc3ncn(Cc4ccc(C(=O)O)cc4)c(=O)c23)cc1C	.	.	.	12µM	.
CCS(=O)(=O)N1CC(=O)N(c2cc(C)cc(C)c2)C(C)(C(=O)NC2CCCCC2)C1 (centres undefined)	/	/	.	/	/
